Out of some 320,000 compounds screened, about 1,300 (0.41%) were called active. Another 3% or so got no clear call; they are omitted. How the calls were made is not given here. Only a sample is shown. Potency and affinity values are given separately.

The text below walks through data of PubChem BioAssay AID488890 (Southern Research Specialized Biocontainment Screening …, 2010).

This test in a line: growth inhibition of non-replicating M. tuberculosis (AID 488890).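 Further: plate controls were DMSO cells for no effect and high antibiotic wells for full effect.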 Conditions: Mycobacterium tuberculosis non-replicating, at 25 µM, stronger effect = higher value.
A word on the inhibition: it is the drop in the measured response relative to a control, in per cent. Turning to `CN(c1ccccc1)S(=O)(=O)c1ccc(NC(=S)NC(=O)C2CC2)cc1`, the inhibition was -18.9%. Under `COc1cc(OC)cc(C(=O)N2CCC(C(=O)c3ccc(F)cc3)CC2)c1` stands 5.91%; under `CC(C)[C@@H](C(=O)NC1CC1)N1C(=O)N2CCc3c([nH]c4ccccc34)[C@@]2(C)C1=O`, 21%; under `CC1CCC(NC(=O)CN2CCN(S(=O)(=O)c3cccs3)CC2)CC1` (stereo not drawn), 1.37%. As to `Cc1nc2c(-c3ccc(F)cc3)c(C)nn2c(N2CCOCC2)c1C`, the inhibition amounted to 40.1%. With `O=C(O)CSc1nnc(-c2ccc(Cl)cc2Cl)n1Cc1ccccc1`, the inhibition was -8.24%. Under `O=C(NC1CCCCC1)C(c1cccs1)N(C(=O)C(F)(F)F)c1ccccc1` (stereo not drawn) stands 14.2%; under `Cc1cc(C(=O)NNc2ccc(F)cc2)no1`, 57.1%; under `Cc1cc(C(=O)NNC(=O)Nc2ccc(Cl)cc2)no1`, -6.49%. As for `Cc1ccc(C)c(C(=O)CCC(=O)Nc2ccc(F)cc2)c1`, the inhibition was 40%. As to `CC(C)OCC(O)CS(=O)(=O)Cc1ccccc1` (stereo not drawn), the inhibition is -5.18%. For `O=C(c1cccnc1)N1CCC(Oc2ccc(C(=O)N3CCCC(O)C3)cc2)CC1` (stereo not drawn) the value was -34.2%; for `CSc1cc(C)[nH]c(=O)n1`, -1.97%; for `CSc1nc(Cl)cc(=O)[nH]1`, 6.5%. Regarding `O=C(NCC(c1ccco1)N1CCc2ccccc21)c1ccccc1Br` (stereo not drawn), the inhibition worked out at 11.1%. Under `CC(=O)NCCc1nc2ccccc2n1Cc1ccc(Cl)cc1` stands 0.72%; under `CC(=O)NCCCc1nc2ccccc2n1Cc1ccc(C)cc1`, 1.78%; under `O=C(Nc1nc2ccccc2n1Cc1ccc(Cl)cc1)c1ccco1`, -7.17%. For `Cc1ccc(Cn2c(NS(=O)(=O)c3ccccc3)nc3ccccc32)cc1` the value was -3.28%. For the compound `CC(=O)Nc1ccc(-c2nc3cc(Cl)ccc3o2)cc1`, the inhibition is 49.8%.

Turning to `CC/C(=N\NC(N)=O)c1c(O)[nH]c(=O)[nH]c1=O`, the inhibition is -25.7%. For `C/C(Cn1nnc([N+](=O)[O-])n1)=N\NC(=O)c1ccc(O)cc1` the value was 54.4%. For `C/C(Cn1nnc([N+](=O)[O-])n1)=N\NC(=O)c1ccc(C)cc1` the value was 55.5%; for `Cc1nc2c(sc3nc4c(cc32)COC(C)(C)C4)c(=O)n1Cc1ccccc1`, 8.21%; for `CCNC(=O)OCC12CC3CC(CC(C3)C1)C2`, 77%. Consider `CCCNC(=O)OCCC12CC3CC(CC(C3)C1)C2`, for which the inhibition turned out to be 69.4%. Under `COc1ccc(Cl)c2sc(N(CCN(C)C)C(=O)CCS(=O)(=O)c3ccc(C)cc3)nc12` stands 26.4%; under `O=C(NCC1CCCN(C(=O)c2cccnc2)C1)c1ccc(-c2ccccc2)cc1` (stereo not drawn), -2.83%.

Take `O=C(O)c1ccc(Nc2ncc([N+](=O)[O-])cc2[N+](=O)[O-])cc1`: the inhibition is 5.68%. With `O=[N+]([O-])c1ccc(Nc2ccc(Cl)cc2)nc1`, the inhibition amounted to 16.9%. Under `COc1ccc(CCNC(=O)c2ccc(S(=O)(=O)N(C)c3ccccc3)cc2)cc1OC` stands -1.9%; under `O=C(CC1CCCC1)Nc1cc(C(F)(F)F)ccc1-n1cncn1`, 12.3%; under `c1ccc(Nc2ccccc2Nc2ccccn2)nc1`, 0.46%. For `c1ccc(Nc2ccccn2)nc1` the value was 3.72%. Under `COc1cc(NC(=O)c2ccc([N+](=O)[O-])o2)ccc1NC(=O)c1ccco1` stands 66.5%; under `Cc1cccc(NC(=O)c2cccc(Cn3cc(Br)c([N+](=O)[O-])n3)c2)c1C`, -0.16%. Consider `Cc1ccc(CNC(=O)c2ccc(Br)o2)cc1`, for which the inhibition turned out to be 71.9%. For `O=C(NCc1cccnc1)c1ccc([N+](=O)[O-])o1` the value was 62.8%; for `COc1ccccc1NC(=O)c1ccc(-c2ccccc2[N+](=O)[O-])o1`, 25%; for `Cc1ccccc1Cn1nnc(C(=O)Nc2cccc(C)c2C)c1N`, 26%. For `Cc1cccc(NC(=O)c2ccco2)c1C` the value was -14.2%.

With `Cc1cccc(NC(=O)COC(=O)c2ccc([N+](=O)[O-])o2)c1C`, the inhibition worked out at 61.9%. For `O=C(NCc1ccccc1)c1cc[n+](Cc2ccccc2)cc1` the value was -1.18%; for `Cc1ccc(C(C)(C)NC(=O)C2CCC(=O)N(C3CCCCCC3)C2)cc1` (stereo not drawn), 8.48%.

For the compound `Cc1ccccc1CC(=O)N1CCN(S(=O)(=O)c2cccs2)CC1`, the inhibition is -18.2%.

In the case of `O=C(Cc1ccccc1)NC(c1ccco1)c1c(O)ccc2ccccc12` (stereo not drawn), the inhibition is 11.6%.

In the case of `O=C(NCc1ccccc1)C1=C[C@@H](c2csc3ccccc23)C[C@@H](OCCCCO)O1`, the inhibition was -6.19%. Regarding `NC(=O)c1cc(S(=O)(=O)N2CC=C(c3ccccc3)CC2)cs1`, the inhibition was -1.59%. Under `N#CCc1ccc(NC(=O)CSc2nnc(C3CC3)n2C2CC2)cc1` stands -7.07%; under `CC(=O)OCC(=O)Nc1ccc(SC(F)F)cc1`, -17.3%. For `COc1ccc(CNC(=O)N2CCN(c3cccc(C)c3C)CC2)cc1OC` the value was 47.1%; for `Cc1ccc2nc(-c3ccncc3)cc(C(=O)N3CCC4(CC3)OCCO4)c2c1`, 8.38%; for `O=C(CSc1ncn(-c2ccccc2)n1)Nc1nccs1`, 12.5%. For `Cc1cc(OC2CCCCC2)nc(-c2ccccc2O)n1` the value was 0.01%.

As for `C=C1CCC[C@]2(C)C[C@H]3OC(=O)C(CNC(CC)CO)[C@H]3CC12` (stereo partly drawn), the inhibition was found to be 34.3%.

`O=C(Nc1nccs1)c1ccc(N2C(=O)C3CCCCC3C2=O)cc1` (stereo not drawn): the inhibition came to 6.17%.

Consider `Cc1cc(C)nc(NC(=O)c2ccc([N+](=O)[O-])o2)n1`, for which the inhibition stood at 70.5%. For `Cc1c([N+](=O)[O-])cc(C(=O)Nc2ccc(Cc3ccncc3)cc2)cc1[N+](=O)[O-]` the value was 59.9%; for `O=C(Nc1ccc(Cc2ccncc2)cc1)c1ccc(Br)o1`, -2.73%.

For `O=C(Nc1cccc(NC(=O)c2ccccc2Cl)c1)c1ccc([N+](=O)[O-])o1`, the inhibition was determined as 8.06%. For `Cc1ccc(C(=O)Nc2cccc3ccccc23)o1` the value was 26.4%.

With `O=C(NC12CC3CC(CC(C3)C1)C2)c1ccc([N+](=O)[O-])cc1`, the inhibition was 74.3%. For `O=C(NC12CC3CC(CC(C3)C1)C2)c1ccc(-c2ccc(Cl)cc2)o1` the value was 64.3%; for `O=C(COC(=O)c1ccc([N+](=O)[O-])o1)Nc1cccc2ccccc12`, 71.3%; for `O=C(NCCCN1CCN(CCCNC(=O)c2cccc(Cl)c2)CC1)c1cccc(Cl)c1`, 43.3%. Under `CCOc1ccc(NC(=O)CN(C)C(=O)c2ccc(C)o2)cc1OCC` stands -1.16%; under `Cc1ccc(-c2cc(C(=O)Nc3cccnc3)[nH]n2)c(O)c1C`, 3.48%. `CC(C)NC(=O)CCn1nc(-c2ccc(Cl)cc2)c2ccccc2c1=O`: the inhibition was 10%. Under `FC(F)(F)c1cc(-c2ccco2)nc(N2CCN(c3ccccc3)CC2)n1` stands -1.1%; under `O=C(CCNC(=O)c1ccc(Br)cc1)NCc1ccco1`, 6.14%; under `CC(=O)c1cccc(S(=O)(=O)NCCC(=O)O)c1`, -0.2%.

In the case of `CN1CCN(c2ccccc2NC(=O)c2ccc([N+](=O)[O-])o2)CC1`, the inhibition was 44.3%. As to `O=C(Nc1ccccc1N1CCOCC1)c1ccc([N+](=O)[O-])o1`, the inhibition came out at 67.3%. For `Cc1cc(C)c2nc(NC(=O)c3ccc([N+](=O)[O-])o3)sc2c1` the value was 62.3%; for `NS(=O)(=O)c1ccc(O)c(NC(=O)c2ccc([N+](=O)[O-])o2)c1`, 76.7%. Consider `CCn1ncc(Br)c1C(=O)Nc1cc(C)cc(C)c1`, for which the inhibition is -11%. Take `C=C1CCC2[C@](C)(CO)[C@H](O)CC[C@@]2(C)[C@@H]1/C=C/C1=CCOC1=O` (stereo partly drawn): the inhibition was -9.71%. On to `CC(C)c1ccc(C(C(=O)NC2CCCC2)N(C(=O)CNC(=O)c2ccco2)c2cccnc2)cc1` (stereo not drawn), for which the inhibition is -5.98%. Under `O=C(NS(=O)(=O)Nc1ccccc1)C1=C(N2CCCC2)COC1=O` stands 12.7%; under `CCOC(=O)N1CCN(C(=O)CSc2nc3c([nH]c4ccccc43)c(=O)n2CCOC)CC1`, -12.8%. For `COC(=O)c1nn(-c2cccc(C)c2)c2nnc(Cc3ccc(C)cc3)c(=O)n12` the value was -0.72%; for `COc1ccc(NC(=O)N2CCCC2C(=O)NC2CCCC2)cc1` (stereo not drawn), -20.1%. For `COc1ccccc1N1CCN(C(=O)C2CC=CCC2C(=O)O)CC1` (stereo not drawn) the value was -0.47%. In the case of `COc1cccc2c1OCC(C(=O)O)C2` (stereo not drawn), the inhibition was -4.89%.

With `CCOC(=O)C1CCN(C(=O)c2ccc3c(=O)n4c(nc3c2)CCCCC4)CC1`, the inhibition was -14.7%. For `O=Nc1c(-c2ccccc2)[nH]n(-c2ccccc2)c1=O` the value was 63%. For `Cn1nc(-c2ccccc2)c(/C=N/O)c1Cl` the value was -12.1%; for `Cc1sc2ncnc(N3CCCCC3C)c2c1C` (stereo not drawn), 32.6%; for `CCOc1ccc(S(=O)(=O)N2CCCC(C(=O)NCc3ccccc3)C2)cc1` (stereo not drawn), -11.6%. Under `CN(C)C=NC(=O)c1cn(-c2ccc(F)cc2)c(=O)c2ccccc12` stands -9.03%. In the case of `O=C(N/N=C/C=C\c1ccccc1[N+](=O)[O-])c1cccnc1`, the inhibition is -10.7%.

Turning to `O=C(N/N=C/C=C/c1ccccc1)c1cnccn1`, the inhibition was found to be 15.9%. Consider `O=C(N/N=C/C=C/c1ccccc1[N+](=O)[O-])c1cccnc1`, for which the inhibition was -8%. With `O=C(N/N=C/C=C\c1ccccc1)c1cnccn1`, the inhibition is 11.4%. For `O=C(N/N=C/c1ccco1)c1ccncc1` the value was 54.4%; for `O=C(N/N=C/C=C/c1ccco1)c1cnccn1`, -12.5%. `COc1ccccc1/C=C/C=N/NC(=O)c1cnccn1`: the inhibition came to 5.21%. `COc1ccccc1/C=C/C=N/NC(=O)c1ccccn1`: the inhibition amounted to 70.9%.

With `COc1ccc(CNC(=O)c2ccc[nH]2)cc1`, the inhibition was determined as 34.3%. Under `CC(=O)N1CCN(c2ccc(NC(=O)c3ccc4c(c3)OCCO4)cc2Cl)CC1` stands 27.7%; under `Cc1cccc(OCC(=O)OC(C)C(=O)Nc2ccc(S(=O)(=O)N3CCCCC3)cc2)c1` (stereo not drawn), 17.6%; under `C=C(C)CSc1nnc(-c2cc(OC)c(OC)c(OC)c2)n1N`, -11%. For `COc1ccc(C2=NN(C(=O)CN3CCCC3)C(c3ccc(OC)cc3)C2)cc1` (stereo not drawn) the value was -5.46%; for `C/C(=N/NC(=O)c1ccncc1)c1ccccc1`, 49.1%; for `CC1(C)OC(c2ccccc2)=C/C(=C/C=Nc2ccccc2)O1`, 14.4%. For `O=C(N/N=C/C=C/c1ccccc1)c1ccc(Br)cc1` the value was -16.8%; for `O=C(N/N=C/c1ccncc1)c1ccccc1`, 67.6%.

With `O=C(O)CC/C(=N\NC(=O)c1ccncc1)c1ccccc1`, the inhibition came out at 37.3%.

Consider `Cn1cc(C(=O)N/N=C/C=C/c2ccccc2)ccc1=O`, for which the inhibition was -14.3%. For `C/C=C/C=N\NC(=O)c1ccncc1` the value was 57.5%; for `Cc1ccccc1N=C/C=C1/C=C(c2ccccc2)OC(C)(C)O1`, 32.8%; for `CCCOc1ccc(Cc2c(O)nc(SC)[nH]c2=O)cc1`, 8.21%. For `CCC1(c2ccccc2)NC(=O)N(CC(=O)NC2CCCCCC2)C1=O` (stereo not drawn) the value was 15.6%.
